The full ranking holds about 4,500 sequences; the median of “log2 normalized fluorescence” is about -0.34, and the highest 2% start at about 3.3. For the sample, the highest values were picked, then their nearest neighbours and some sequences at random.
Target: MAX:MAX (p21) (human, UniProt P61244-2 1-151)
Experiment: protein-binding microarray (anti-MAX antibody); PBM: 15 mM Tris-HCl pH 7.5, 100 mM KCl, 0.075% NP40, 7.5 mM beta-mercaptoethanol, 375 ng/ul BSA, 8 ng/ul poly(dA-dT):(dA-dT), 550 ng complex, 60 min, room tempe; high values mean tight binding
Settings: protein: recombinant; tags: 6xHis; chain copies: 2; label: 3' end of printed strand (linker) attached to glass slide; dsDNA, one strand shown
Outline: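 Binding, given as log2 normalized fluorescence, was measured on a custom Agilent glass array. The array bore ~5000 unique 12-nt sequences spotted in triplicate and converted to double strands by primer extension. It was incubated with 550 ng of human His-tagged MYC:MAX or MAX:MAX dimers from E. coli for 60 min at room temperature in Tris-KCl buffer, pH 7.5, with NP40, BSA and poly(dA-dT) competitor, and bound protein was detected with anti-MAX and secondary antibodies and scanned at 543 nm.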

MAX:MAX (p21), sequence (P61244 other isoform, or with tags, fused parts or gaps): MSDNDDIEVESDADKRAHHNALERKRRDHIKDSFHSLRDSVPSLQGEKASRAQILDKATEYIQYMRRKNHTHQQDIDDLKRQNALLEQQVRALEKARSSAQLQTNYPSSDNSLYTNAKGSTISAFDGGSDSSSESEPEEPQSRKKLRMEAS

Row | Sequence | binding signal
1 | CCGGCTGCCACGTGATATTAATAGCTAAGATTACTATATCGACG | 3.13 log2 normalized fluorescence
2 | CCGGCTGACACGTGTGTTTAATAGCTAAGATTACTATATCGACG | 3.37 log2 normalized fluorescence
3 | CCGGCCGACATGTGGTATTAATAGCTAAGATTACTATATCGACG | 3.18 log2 normalized fluorescence
4 | CCGGCTGACCGCGTGTATTAATAGCTAAGATTACTATATCGACG | 3.4 log2 normalized fluorescence
5 | CCGGCATCCACGTGGTATTAATAGCTAAGATTACTATATCGACG | 3.28 log2 normalized fluorescence
6 | CCGGCTCTCACGTGGTATTAATAGCTAAGATTACTATATCGACG | 3.5 log2 normalized fluorescence
7 | CCGGCCAGCACGTGGTATTAATAGCTAAGATTACTATATCGACG | 3.24 log2 normalized fluorescence
8 | CCGGCTGACACGTGGATTTAATAGCTAAGATTACTATATCGACG | 3.24 log2 normalized fluorescence
9 | CCGGCCTCCACGTGGTATTAATAGCTAAGATTACTATATCGACG | 2.94 log2 normalized fluorescence
10 | CCGGCACTCACGTGGTATTAATAGCTAAGATTACTATATCGACG | 3.13 log2 normalized fluorescence
11 | CCGGCGGACACGTGTGATTAATAGCTAAGATTACTATATCGACG | 3.15 log2 normalized fluorescence
12 | CCGGCTCCGACGTGGTATTAATAGCTAAGATTACTATATCGACG | 2.2 log2 normalized fluorescence
13 | CCGGCTGCCACGAGGAATTAATAGCTAAGATTACTATATCGACG | 3.34 log2 normalized fluorescence
14 | CCGGCTGAGGAGAGGTATTAATAGCTAAGATTACTATATCGACG | -0.732 log2 normalized fluorescence
15 | CCGGCGCACACGTGCTATTAATAGCTAAGATTACTATATCGACG | 3.04 log2 normalized fluorescence
16 | CCGGCTGACACGTGCGGTTAATAGCTAAGATTACTATATCGACG | 3.31 log2 normalized fluorescence
17 | CCGGCGGACTCGTGGTATTAATAGCTAAGATTACTATATCGACG | 3.3 log2 normalized fluorescence
18 | CCGGCTGAAGACGGGTATTAATAGCTAAGATTACTATATCGACG | -0.654 log2 normalized fluorescence
19 | CCGGCTACTATGCCATGTTAATAGCTAAGATTACTATATCGACG | 0.457 log2 normalized fluorescence
20 | CCGGCTTAAACGTGTTATTAATAGCTAAGATTACTATATCGACG | 2.7 log2 normalized fluorescence
21 | CCGGCTGATGCTGAGTATTAATAGCTAAGATTACTATATCGACG | 0.00915 log2 normalized fluorescence
22 | CCGGCCGACACGCGGTATTAATAGCTAAGATTACTATATCGACG | 2.86 log2 normalized fluorescence
23 | CCGGCTGACGCCGTGTATTAATAGCTAAGATTACTATATCGACG | 0.693 log2 normalized fluorescence
24 | CCGGCTGATCACGTGTATTAATAGCTAAGATTACTATATCGACG | 3.48 log2 normalized fluorescence
25 | CCGGCTGAGACGTGGTCTTAATAGCTAAGATTACTATATCGACG | 1.44 log2 normalized fluorescence
26 | CCGGCTGACCCAACGTATTAATAGCTAAGATTACTATATCGACG | -0.297 log2 normalized fluorescence
27 | CCGGCTGACGGACGGTATTAATAGCTAAGATTACTATATCGACG | -0.374 log2 normalized fluorescence

Row | Sequence | binding signal
28 | CCGGCCGTCACGTGGTATTAATAGCTAAGATTACTATATCGACG | 3.18 log2 normalized fluorescence
29 | CCGGCTGACACGTGCGCTTAATAGCTAAGATTACTATATCGACG | 3.16 log2 normalized fluorescence
30 | CCGGCTGAGATGGAGTATTAATAGCTAAGATTACTATATCGACG | -0.522 log2 normalized fluorescence
31 | CCGGCTGATGGGTAGTATTAATAGCTAAGATTACTATATCGACG | -0.121 log2 normalized fluorescence
32 | CCGGCTGACACGCGGTATTAATAGCTAAGATTACTATATCGACG | 3.1 log2 normalized fluorescence
33 | CCGGCTCACACGTGTTATTAATAGCTAAGATTACTATATCGACG | 3.29 log2 normalized fluorescence
34 | CCGGCTGACACGTTTAATTAATAGCTAAGATTACTATATCGACG | 2.59 log2 normalized fluorescence
35 | CCGGCAGACACTTAGTATTAATAGCTAAGATTACTATATCGACG | 0.466 log2 normalized fluorescence
36 | CCGGCTGACTCCGCGTATTAATAGCTAAGATTACTATATCGACG | -0.516 log2 normalized fluorescence
37 | CCGGCGCTCACGTGGTATTAATAGCTAAGATTACTATATCGACG | 3.34 log2 normalized fluorescence
38 | CCGGCTACTACGTGGTATTAATAGCTAAGATTACTATATCGACG | 1.83 log2 normalized fluorescence
39 | CCGGCCGACACGTGGTATTAATAGCTAAGATTACTATATCGACG | 3.12 log2 normalized fluorescence
40 | CCGGCTGAATGACCGTATTAATAGCTAAGATTACTATATCGACG | 0.107 log2 normalized fluorescence
41 | CCGGCCAACACGTTGTATTAATAGCTAAGATTACTATATCGACG | 3.07 log2 normalized fluorescence
42 | CCGGCGAACACGTGGTATTAATAGCTAAGATTACTATATCGACG | 3.34 log2 normalized fluorescence
43 | CCGGCTGATGGTCTGTATTAATAGCTAAGATTACTATATCGACG | 0.348 log2 normalized fluorescence
44 | CCGGCTGAATGTGGGTATTAATAGCTAAGATTACTATATCGACG | 0.753 log2 normalized fluorescence
45 | CCGGCGGGCACGTGGTCTTAATAGCTAAGATTACTATATCGACG | 3.13 log2 normalized fluorescence
46 | CCGGCTGACACGTGGGTTTAATAGCTAAGATTACTATATCGACG | 3.39 log2 normalized fluorescence
47 | CCGGCTGATTCACGGTATTAATAGCTAAGATTACTATATCGACG | 0.000807 log2 normalized fluorescence
48 | CCGGCTGACACCGTGTATTAATAGCTAAGATTACTATATCGACG | 1.72 log2 normalized fluorescence
49 | CCGGCTGATTCGATGTATTAATAGCTAAGATTACTATATCGACG | -0.732 log2 normalized fluorescence
50 | CCGGCTGACGCAGGGTATTAATAGCTAAGATTACTATATCGACG | -0.104 log2 normalized fluorescence
51 | CCGGCTGAAGCGGGGTATTAATAGCTAAGATTACTATATCGACG | 0.358 log2 normalized fluorescence
52 | CCGGCAGACACGTGGTCTTAATAGCTAAGATTACTATATCGACG | 3.43 log2 normalized fluorescence
53 | CCGGCTGAGATCACGTATTAATAGCTAAGATTACTATATCGACG | 0.425 log2 normalized fluorescence
